In PubChem BioAssay (NCI) one finds growth data, which are given here for nine compounds.

What all share (assay): NCI-60 one-dose screen, 48 h (100 = growth as untreated, 0 = no growth, -100 = all killed)
In one assay the test system is SR leukemia. The note with it: 10 µM unless noted.
For the next assay, the system named is RPMI-8226 leukemia. The note with it: 10 µM unless noted.
The next assay concerns OVCAR-8 ovarian. Conditions: 10 µM unless noted.
Another assay has as its system OVCAR-5 ovarian. Conditions: 10 µM unless noted.
A further assay concerns OVCAR-4 ovarian. Conditions: 10 µM unless noted.
For the next assay, the system named is SK-OV-3 ovarian. The note with it: 10 µM unless noted.
A further assay concerns IGROV1 ovarian. Conditions: 10 µM unless noted.
The test system of a further assay is OVCAR-3 ovarian. The note with it: 10 µM unless noted.
The subject of a further assay is HS 578T breast. Conditions: 10 µM.
Another assay concerns NCI/ADR-RES ovarian. The note with it: 10 µM unless noted.
The next assay deals with BT-549 breast. The note with it: 10 µM unless noted.
A further assay has as its system MDA-MB-435 melanoma. The note with it: 10 µM unless noted.
The next assay relates to SW-620 colon. The note with it: 10 µM unless noted.
For another assay, the system named is MCF7 breast. The note with it: 10 µM unless noted.
In another assay the test system is HCT-116 colon. Conditions: 10 µM unless noted.
In a further assay the test system is HCC-2998 colon. Conditions: 10 µM unless noted.
A further assay has as its system KM12 colon. The note with it: 10 µM unless noted.
In a further assay the test system is T-47D breast. The note with it: 10 µM unless noted.

The panel holds about 83,000 compounds, 20% with a hit somewhere; the sample as a whole holds those more often.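 Negative percent growth values reflect cell death: -40 means 40% of the cells present at the start died, and -100 means all died.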 Values without a mark were called inactive. Calls of active or inactive are those of the source. How the source made its calls: active means growth percent below 10; inactive means the rest.

Consider `C[C@@H](C[C@H](CC1CC1)c1ccccc1)c1ccc2ccccc2c1`, for which the growth in the assay with SR leukemia was 106%; with RPMI-8226 leukemia it was 98.8%; with OVCAR-8 ovarian, 106%; in the assay on OVCAR-5 ovarian, 107%; with OVCAR-4 ovarian it was 96.1%; in the assay on SK-OV-3 ovarian, 117%. Moreover, the growth was 101% with IGROV1 ovarian; 113% with OVCAR-3 ovarian; 108% in the assay with HS 578T breast; 105% in the assay with NCI/ADR-RES ovarian; 106% with BT-549 breast; 102% with MDA-MB-435 melanoma. Besides, the growth in the assay with SW-620 colon was 93.6%; with MCF7 breast, 108%; in the assay on HCT-116 colon it was 98.6%; in the assay with HCC-2998 colon, 101%; in the assay on KM12 colon, 103%.

Regarding `COc1ccc(C2=Nn3c(nnc3-c3ccc(Cl)cc3N)SC2)cc1`, the growth in the assay with SR leukemia is 102%; with RPMI-8226 leukemia, 103%; in the assay on OVCAR-8 ovarian, 98.1%; in the assay with OVCAR-5 ovarian, 99.5%; in the assay with OVCAR-4 ovarian it was 103%; with SK-OV-3 ovarian, 102%. Besides, the growth in the assay on IGROV1 ovarian is 114%; in the assay with OVCAR-3 ovarian, 114%; with HS 578T breast, 113%; in the assay with NCI/ADR-RES ovarian it was 115%; in the assay on T-47D breast it was 88.1%; with MDA-MB-435 melanoma, 91.4%. Further, the growth in the assay with SW-620 colon is 108%; in the assay on MCF7 breast, 89.8%; in the assay on HCT-116 colon it was 105%; in the assay with HCC-2998 colon, 120%.

Take `O=C1CC2(O)CSc3nc(=O)cc(n32)N1` (stereo unspecified): the growth with SR leukemia is 102%; in the assay with RPMI-8226 leukemia, 99%; with OVCAR-8 ovarian, 107%; in the assay with OVCAR-5 ovarian, 105%; in the assay on OVCAR-4 ovarian it was 121%; in the assay on SK-OV-3 ovarian, 102%. Moreover, the growth in the assay on IGROV1 ovarian is 109%; with OVCAR-3 ovarian, 115%; in the assay with HS 578T breast, 121%; with NCI/ADR-RES ovarian, 112%; in the assay with BT-549 breast, 107%; in the assay with MDA-MB-435 melanoma it was 100%. The growth with SW-620 colon was 112%; in the assay with MCF7 breast it was 96%; in the assay on HCT-116 colon it was 106%; in the assay with HCC-2998 colon, 120%; with KM12 colon it was 102%.

Take `O=C(CCc1nc2sc3c(c2c(=O)[nH]1)CCC3)NCc1cn(-c2ccccc2)nc1-c1ccccc1`: the growth with SR leukemia was -18% (active); with RPMI-8226 leukemia it was 90%; in the assay with OVCAR-8 ovarian, 44.3%; with OVCAR-5 ovarian, 86.2%; in the assay on OVCAR-4 ovarian, -48% (active); in the assay with SK-OV-3 ovarian, 68.5%. The growth in the assay with IGROV1 ovarian is 93%; with OVCAR-3 ovarian, 16.9%; in the assay on HS 578T breast, 48.4%; in the assay on T-47D breast, -0.261% (active); in the assay with BT-549 breast, 95.6%; in the assay on MDA-MB-435 melanoma, 76.1%. In addition, the growth with SW-620 colon was 28.7%; in the assay with MCF7 breast, 34.1%; with HCT-116 colon, -27.1% (active); with HCC-2998 colon, 87.5%; in the assay on KM12 colon, 85.3%.

As for `O=C1/C(=C\c2cccn2Cc2ccc(Cl)cc2)c2ccccc2N1c1c(Cl)cccc1Cl`, the growth with SR leukemia was 75.3%; in the assay with RPMI-8226 leukemia, 76.1%; in the assay on OVCAR-8 ovarian it was 85.2%; with OVCAR-5 ovarian, 86.8%; with OVCAR-4 ovarian, 40.2%; in the assay with SK-OV-3 ovarian, 86.7%. Besides, the growth with IGROV1 ovarian was 63%; with OVCAR-3 ovarian, 82.3%; in the assay on HS 578T breast, 97.2%; with T-47D breast it was 25.1%; in the assay with BT-549 breast, 94.5%; in the assay with MDA-MB-435 melanoma it was 106%. Also, the growth with SW-620 colon is 91.5%; with MCF7 breast, 12.8%; in the assay with HCT-116 colon, 77%; in the assay on HCC-2998 colon it was 79.8%; in the assay on KM12 colon, 54.3%.

On to `COc1ccc2nc(C)cc(Nc3ccccc3O)c2c1`, for which the growth in the assay with SR leukemia was -32.8% (active); in the assay on RPMI-8226 leukemia it was 25%; in the assay with OVCAR-8 ovarian, 32.6%; in the assay on OVCAR-5 ovarian it was 108%; in the assay on OVCAR-4 ovarian, -76.1% (active); in the assay with SK-OV-3 ovarian, -41.5% (active). Moreover, the growth was 44.9% in the assay on IGROV1 ovarian; -35.5% (active) in the assay on OVCAR-3 ovarian; -3.7% (active) with HS 578T breast; 44% in the assay on T-47D breast; 35% in the assay on BT-549 breast; 64.4% with MDA-MB-435 melanoma. The growth in the assay on SW-620 colon is 82%; with MCF7 breast, 67.7%; with HCT-116 colon, 29.9%; in the assay with HCC-2998 colon it was 112%; with KM12 colon, 86.9%.

Turning to `CN=C1C=C/C(=N/N=c2/ccn(O)cc2C)C=C1C`, the growth in the assay with SR leukemia was 90.5%; with RPMI-8226 leukemia, 77.1%; with OVCAR-8 ovarian it was 94.2%; in the assay on OVCAR-5 ovarian, 83.2%; with OVCAR-4 ovarian, 97.5%; in the assay with SK-OV-3 ovarian it was 102%. In addition, the growth in the assay on IGROV1 ovarian is 129%; in the assay on OVCAR-3 ovarian, 117%; with HS 578T breast, 110%; in the assay with T-47D breast, 90.1%; in the assay on BT-549 breast, 107%; in the assay with MDA-MB-435 melanoma, 102%. The growth with SW-620 colon was 98.5%; in the assay with MCF7 breast, 81%; in the assay with HCT-116 colon, 90.9%; in the assay on HCC-2998 colon it was 91.7%; in the assay on KM12 colon, 109%.

For `CCOC(=O)c1c(NC(=O)c2ccccc2)sc2c(O)c(CN(CC)CC)ccc12`, the growth was 9.72% (active) in the assay with SR leukemia; 18.2% in the assay on RPMI-8226 leukemia; 2.1% (active) in the assay on OVCAR-8 ovarian; 48.6% with OVCAR-5 ovarian; 42.8% with OVCAR-4 ovarian; -14.8% (active) in the assay on SK-OV-3 ovarian. The growth was 22.4% in the assay with IGROV1 ovarian; -61.6% (active) in the assay on OVCAR-3 ovarian; 26.9% in the assay on HS 578T breast; 44.9% in the assay with T-47D breast; 0.881% (active) in the assay with BT-549 breast; -55.4% (active) with MDA-MB-435 melanoma. Besides, the growth in the assay with SW-620 colon was 19.6%; in the assay with MCF7 breast, 8.33% (active); in the assay on HCT-116 colon, 7.59% (active); in the assay on HCC-2998 colon it was 11.6%; with KM12 colon, 2.35% (active).

With `CC1CCN(Cc2ccc(NC(=O)c3cc4ccc5cccnc5c4[nH]3)cc2)CC1`, the growth in the assay with SR leukemia is 2.01% (active); in the assay on RPMI-8226 leukemia, 19.8%; in the assay on OVCAR-8 ovarian, 34.1%; in the assay with OVCAR-5 ovarian it was 51.8%; with OVCAR-4 ovarian, 66.5%; with SK-OV-3 ovarian, 12.7%. Moreover, the growth in the assay with IGROV1 ovarian is 46.7%; in the assay with OVCAR-3 ovarian it was -14.3% (active); in the assay on HS 578T breast, 33.7%; with T-47D breast it was 38.4%; with BT-549 breast it was 42.8%; with MDA-MB-435 melanoma, -67.6% (active). In addition, the growth in the assay with SW-620 colon was 28.1%; with MCF7 breast, 27.2%; in the assay on HCT-116 colon, 13.6%; with HCC-2998 colon, 17.5%.
